Source: PubChem
HP1b binding inh – inhibitors of HP1-beta chromodomain binding to methylated histone tails; AlphaScreen HP1-beta / biotin-H3K9me3 peptide binding; Potency, µM (top dose mostly 114 µM), inactives show top-dose activity change, negative = inhibition, hits mostly inhibitors; P83916; AID 540317; 390,000 tested, 0.56% active; further: nearly all actives have a fitted effect of over 70% in size
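Compound inhibition of the preformed complex between 50 nM HP1-beta and 50 nM biotinylated H3K9me3 peptide was read by AlphaScreen. Buffer was PBS pH 7.4 with 0.01% Tween-20. Incubations ran 30 min at room temperature, with 10 ug/mL donor/acceptor beads.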
BAZ2B block – blocks human BAZ2B; Potency, µM (highest dose often 114 µM), inactives show at the highest dose activity change, negative = inhibition, actives largely listed as inhibitors; AID 504333; 360,000 tested, 4.4% active; AlphaScreen BAZ2B-H3K14Ac peptide displacement; further: on the % scale 0 is the no-effect control and ±100 the full control effect; nearly all actives have a fitted effect of over 60% in size
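In this displacement format the biotinylated H3(5-23) peptide acetylated at Lys14 serves as ligand at 50 nM, with BAZ2B at 50 nM in PBS pH 7.4 containing 0.01% Tween-20. Donor and acceptor beads are 10 ug/mL final.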
JMJD2A Tudor – inhibitors of human JMJD2A Tudor domain; O75164; AlphaScreen JMJD2A-Tudor / H3K4me3 peptide binding; Potency, µM (highest dose often 114 µM), for inactives: at the top dose activity change, negative = inhibition, most hits filed as inhibitors; 390,000 tested, 4.4% active; further: on the % scale 0 is the no-effect control and ±100 the full control effect; nearly all actives have a fitted effect of over 50% in size
GLS inhibitor – inhibitors of human glutaminase (GLS). GLS enzymatic activity, qHTS titration. Potency, µM (series often up to 45.5 µM), inactives show at the highest dose activity change, negative = inhibition, most hits filed as inhibitors. 410,000 tested, 0.21% active. AID 624170; further: on the % scale 0 is the no-effect control and ±100 the full control effect
Target sequence (O94925 whole entry, looked up): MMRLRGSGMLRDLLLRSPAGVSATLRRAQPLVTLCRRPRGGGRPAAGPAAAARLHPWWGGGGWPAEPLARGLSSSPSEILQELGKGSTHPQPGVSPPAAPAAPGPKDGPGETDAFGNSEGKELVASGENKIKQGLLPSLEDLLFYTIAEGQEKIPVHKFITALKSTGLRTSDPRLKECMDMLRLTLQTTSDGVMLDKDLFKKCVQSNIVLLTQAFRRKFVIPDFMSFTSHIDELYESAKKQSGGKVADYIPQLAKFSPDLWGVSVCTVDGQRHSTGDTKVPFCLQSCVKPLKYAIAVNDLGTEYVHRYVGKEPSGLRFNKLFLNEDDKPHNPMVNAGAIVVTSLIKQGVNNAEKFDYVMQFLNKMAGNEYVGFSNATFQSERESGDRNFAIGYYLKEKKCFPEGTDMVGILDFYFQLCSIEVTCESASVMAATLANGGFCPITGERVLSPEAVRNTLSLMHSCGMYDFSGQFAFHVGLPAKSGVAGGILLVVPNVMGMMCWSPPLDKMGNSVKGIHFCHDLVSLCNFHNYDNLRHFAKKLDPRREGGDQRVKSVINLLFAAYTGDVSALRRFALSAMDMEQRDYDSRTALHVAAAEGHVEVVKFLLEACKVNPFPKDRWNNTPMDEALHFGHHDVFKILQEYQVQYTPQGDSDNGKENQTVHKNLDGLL
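hKGA in 45 mM KH2PO4 (pH 8.2), 0.02% Tween-20 with compound, then 1mM L-Glutamine (stock as added) plus glutamate oxidase/HRP/Amplex red coupling mix. Fluorescence read initially and after 30 min at RT; signal change reflects glutamate formation.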
G9a block – blocks human histone lysine methyltransferase G9a; AID 504332; 350,000 tested, 8.8% active; G9a H3K9 monomethylation, AlphaScreen, 2 h; Q96KQ7; Potency, µM (top dose mostly 102 µM), inactives show top-dose activity, negative = inhibition, actives largely listed as inhibitors; further: on the % scale 0 is the no-effect control and ±100 the full control effect; nearly all actives have a fitted effect of over 75% in size
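Compounds were preincubated with 20 nM G9a for 15 min, after which biotinylated H3K9 peptide (500 nM) and SAM (20 uM) started a 2 h room-temperature reaction. Monomethylated product was quantified by antibody-based AlphaScreen chemiluminescence.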
* hit, by the source's call; ? = inconclusive; nt = no result given; [ ] = remark or other dose. Rows were chosen to be rich in hits. Some 10% of all compounds tested hit in one or more screens of this group. The call rests on the fitted dose curve; in most records, active means well fitted curve in the direction sought with a large enough effect; inconclusive means small, poorly fitted or top-dose-only effect, or another doubt; inactive means no such curve, though single readings can be large; an effect the other way counts as inactive or inconclusive. Potency means the concentration at half of the fitted maximal effect.

SMILES | HP1b binding inh | BAZ2B block | JMJD2A Tudor | GLS inhibitor | G9a block
O=S(=O)(O)c1ccc(N=NNc2ccc(Br)cc2)cc1 | 7.6% | -19.5% | -20.2% | 67.7% | 25.1µM*
O=[N+]([O-])c1ccc(O)c(/C=N/Nc2ncnc3c2cnn3-c2ccccc2)c1 | -9.8% | ? | 79.4µM* | 11.2% | 3.2%
O=C(CN1C(=O)C2CC=CCC2C1=O)Nc1nc2ccc(F)cc2s1 (stereo unspecified) | -4.9% | -12.6% | -9.9% | 0.0% | 6.1%
CC1=CC(C)(C)N2C(=O)C(=Nc3ccc(O)cc3)c3cccc1c32 | 39.8µM* | 35.5µM* | -29.4%[11.4 µM] | ? | 5.01µM*
COC(=O)c1ccc(OC(=O)C2CSC3(C)CCC(=O)N23)cc1 (stereo unspecified) | 31.9% | -0.4% | 5.5% | 2.4% | 56.2µM*
Cc1ccc(-c2nc3ccccc3o2)cc1NC(=S)NC(=O)/C=C/c1ccco1 | 6.2% | -33.0%[57.1 µM] | ? | 2.0% | ?
O=C(NCC(c1ccco1)N1CCN(c2ccccc2)CC1)c1ccco1 (stereo unspecified) | 16.6% | -32.0% | -12.3% | -1.1% | ?
CN(C)c1ccc(C(=O)OCC(=O)NC2CCCCCC2)cc1 | 13.4% | nt | -18.2% | 2.2% | -3.7%
COC(=O)Cc1[nH]n(-c2nc3ccccc3s2)c(=O)c1C(C)=Nc1ccc(C)cc1 | 25.7% | 39.8µM* | 35.5µM* | 8.0% | 14.1µM*
COc1ccc(C(=O)N/C(=C\c2ccc([N+](=O)[O-])cc2)C(=O)NC(CCSC)C(=O)O)cc1 (stereo unspecified) | 41.1% | 0.9% | -14.5% | 0.4% | 50.1µM*
COc1cccc(CN(C(=O)c2cccs2)C2CCS(=O)(=O)C2)c1 (stereo unspecified) | 9.9% | -14.2% | 56.2µM* | -1.9% | 20.2%
CCC(=O)Nc1cccc2cccnc12 | 67.5% | -5.1% | 6.1% | 3.9% | -12.4%[59 µM]
CC(C)(C)CN1C(=O)C(=O)NC[C@@H]1CCCCN | 69.4% | nt | -9.3% | -0.8% | nt
O=C(Cc1ccc(S(=O)(=O)N2CCOCC2)s1)Nc1cc(C(F)(F)F)ccc1N1CCCC1 | 17.2% | -5.0% | ? | 8.5% | 50.1µM*
CCn1c(SCC(=O)Nc2ccc(N(C)C)cc2)nnc1-c1cccc(C)c1 | -22.2% | ? | ? | 31.9% | 7.08µM*
O=C1COc2ccc(C(=O)COC(=O)c3ccc(Cl)cc3[N+](=O)[O-])cc2N1 | 3.3% | -32.6% | -25.3% | -7.9% | 44.7µM*
CCCC(=O)NC(c1cccs1)c1cc(Cl)c2cccnc2c1O (stereo unspecified) | 45.4% | -4.4% | -16.6% | 5.5% | 0.6%
Cc1ccccc1C(=O)Nc1nnc(-c2ccco2)s1 | -10.0% | ? | -20.4% | 2.3% | 40.0%
COc1ccc(CNC(=O)CCc2c(C)nn(-c3ccc(N4CCOCC4)nn3)c2C)c(OC)c1 | -3.6% | -14.5% | -10.7% | 2.5% | 0.0%[59 µM]
O=C(C[C@H]1C[C@H](C(=O)N2CCOCC2)[C@@]2(CCC3CCCC3)c3[nH]c4cc(-c5ccco5)ccc4c3CCN2C1=O)NCCCn1ccnc1 | ? | nt | 56.2µM* | -1.2% | nt
CCOC(=O)N1CCN(C(=O)c2cn(CC)c3cc(N4CCN(C)CC4)c(F)cc3c2=O)CC1 | nt | -26.3% | nt | nt | 14.1µM*
CCOC(=O)[C@]12CCC=C1N(Cc1ccc3c(c1)OCO3)C(=O)[C@H](CC(=O)NCc1cccs1)C2 | nt | nt | nt | 3.1% | nt
CC(=O)N1CCCc2cc(S(=O)(=O)NC(C(=O)NC3CCCCC3)C(C)C)ccc21 (stereo unspecified) | 22.8% | -1.7% | -7.5% | 4.6% | 35.5µM*
O=C(Nc1ccc(N2CCCCC2)cc1)c1ccc2ccccc2n1 | ? | ? | 20µM* | 26.2% | 28.2µM*
CN1CCN(CC(=O)N2N=C(c3cccs3)CC2c2ccco2)CC1 (stereo unspecified) | 35.2% | -34.7% | -13.6% | 1.8% | -17.5%[59 µM]
SMILES | HP1b binding inh | BAZ2B block | JMJD2A Tudor | GLS inhibitor | G9a block
Cc1cc(OC(C)C(=O)NCCCN2CCOCC2)c2c(C)cc(=O)oc2c1 (stereo unspecified) | 79.4µM* | -0.4% | -5.8% | 7.3% | 17.0%[0.0925 µM]
COCC(=O)N(Cc1cc2ccc(C)cc2[nH]c1=O)c1ccccc1C | 7.9% | -15.7% | -10.3% | 5.7% | -6.7%
Cc1cc(N2CCOCC2)n2nc(C)c(-c3ccccc3Cl)c2n1 | 41.6% | 7.1% | 8.7% | -11.8% | 29.8%
COc1cccc(C(=O)N2CCN(C(=O)C3CCCO3)CC2)c1 (stereo unspecified) | 33.0% | -0.5% | 0.0% | -1.8% | -5.9%[2.33 µM]
COc1ccc(N2CCN(c3ccnc4cc(Cl)ccc34)CC2)cc1 | 39.8µM* | 39.8µM* | 35.5µM* | 26.2% | 31.6µM*
CC(C)CC(=O)NC1(C(F)(F)F)C(=O)Nc2c1c(=O)[nH]c(=O)n2Cc1ccco1 (stereo unspecified) | 45.6% | ? | ? | -24.4% | ?
CN(C)N=C1c2cc(S(=O)(=O)N3CCOCC3)ccc2-c2ccc(S(=O)(=O)N3CCOCC3)cc21 | -21.8% | -33.6% | ? | -9.2% | 20µM*
CC(=O)Nc1ccc(NC(=O)C(Sc2ccccc2)c2ccccc2)cc1 (stereo unspecified) | 12.1% | -1.0% | -9.9% | 16.5% | -10.6%[12.7 µM]
CCCCNS(=O)(=O)c1ccc(OC)cc1 | 15.1% | 3.5% | -1.2% | 9.5% | 12.3%[12.7 µM]
O=C(O)Cc1sc(Nc2cccc3ccccc23)nc1-c1ccccc1 | -16.7% | ? | ? | 8.6% | -41.6%[12.7 µM]
CCN(C(=O)CSc1nc(-c2ccccc2)cn1N)c1c(N)n(Cc2ccccc2)c(=O)[nH]c1=O | 19.1% | -4.1% | -11.0% | 16.9% | ?
COc1ccc(N2CCN(C(=O)C(=O)c3c(C)[nH]c4ccccc34)CC2)cc1 | -4.1%[57 µM] | ? | ? | 40.3% | 39.8µM*
O=C(CN1C(=O)CC(c2ccc(F)cc2)=Nc2ccccc21)NCc1ccccc1Cl | 24.6% | -8.7% | -27.7% | 15.7% | -2.1%[59 µM]
O=C(CCBr)Nc1cccc2cccnc12 | 7.0% | nt | 79.4µM* | nt | nt
Cc1ccc(NC(=O)c2nc(S(=O)(=O)Cc3ccccc3)ncc2Cl)cc1 | -0.8%[57 µM] | ? | -33.6% | ? | ?
Cc1ccccc1OC1=NS(=O)(=O)c2ccccc21 | 13.9% | -32.2% | ? | -0.3% | ?
CCCN(C)C1CN(Cc2cn(Cc3ccc(F)cc3)nn2)S(=O)(=O)C1 (stereo unspecified) | nt | nt | nt | -0.5% | nt
CCOC(=O)CSc1n[nH]c(NS(=O)(=O)c2ccccc2C(F)(F)F)n1 | 31.0% | -4.5% | -11.8% | 1.9% | -12.5%[59 µM]
O=C(/C=C/c1ccccc1)Nc1scc(-c2ccccc2)c1C(=O)O | 16.3% | -12.6% | -19.6% | 10.3% | nt
O=C1/C(=C/Nc2ccc3c(c2)OCO3)CCc2ccccc21 | ? | -38.4% | -42.2% | 21.2% | 1.78µM*
O=C(NC(=S)NNC(=O)c1ccccc1O)c1cccc([N+](=O)[O-])c1 | -17.5% | 44.7µM* | 79.4µM* | 21.1% | 52.3%[2.33 µM]
CCOc1cc(-c2ccc3c(c2)OCO3)cc(=[O+]CC)c2c(C)oc(C)c12 | ? | nt | 56.2µM* | nt | nt
